Only some compounds are listed: those with a hit (about 1.6% of all), similar ones and a draw of the others.
Rce1 inh: yeast Ras-converting enzyme inhibition; Q03530; yeast membranes, quenched prenylated peptide cleavage fluorescence; calls only; 0.27% of 290,000 active;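 active = fall in fluorescence gain of 50% or more versus controls, with final raw signal at or below 3038400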
NSD2 inh: inhibitors of human histone methyltransferase NSD2. O96028. inhibition, % at 12.5 µM. 0.54% of 310,000 active. AID 743445. NSD2 peptide methylation, AlphaScreen, 120 min; in the data active = inhibition above about 50%
GC-A act: GC-A (human) enzyme activation | 0.14% of 370,000 active | activation, % at 10 µM | HEK293 GC-A cells, cGMP TR-FRET, EC30 ANP; 0% at EC30 ANP, 100% saturating ANP | P16066; in the data active = activation above about 40%
Target sequence (P16066 whole entry, looked up): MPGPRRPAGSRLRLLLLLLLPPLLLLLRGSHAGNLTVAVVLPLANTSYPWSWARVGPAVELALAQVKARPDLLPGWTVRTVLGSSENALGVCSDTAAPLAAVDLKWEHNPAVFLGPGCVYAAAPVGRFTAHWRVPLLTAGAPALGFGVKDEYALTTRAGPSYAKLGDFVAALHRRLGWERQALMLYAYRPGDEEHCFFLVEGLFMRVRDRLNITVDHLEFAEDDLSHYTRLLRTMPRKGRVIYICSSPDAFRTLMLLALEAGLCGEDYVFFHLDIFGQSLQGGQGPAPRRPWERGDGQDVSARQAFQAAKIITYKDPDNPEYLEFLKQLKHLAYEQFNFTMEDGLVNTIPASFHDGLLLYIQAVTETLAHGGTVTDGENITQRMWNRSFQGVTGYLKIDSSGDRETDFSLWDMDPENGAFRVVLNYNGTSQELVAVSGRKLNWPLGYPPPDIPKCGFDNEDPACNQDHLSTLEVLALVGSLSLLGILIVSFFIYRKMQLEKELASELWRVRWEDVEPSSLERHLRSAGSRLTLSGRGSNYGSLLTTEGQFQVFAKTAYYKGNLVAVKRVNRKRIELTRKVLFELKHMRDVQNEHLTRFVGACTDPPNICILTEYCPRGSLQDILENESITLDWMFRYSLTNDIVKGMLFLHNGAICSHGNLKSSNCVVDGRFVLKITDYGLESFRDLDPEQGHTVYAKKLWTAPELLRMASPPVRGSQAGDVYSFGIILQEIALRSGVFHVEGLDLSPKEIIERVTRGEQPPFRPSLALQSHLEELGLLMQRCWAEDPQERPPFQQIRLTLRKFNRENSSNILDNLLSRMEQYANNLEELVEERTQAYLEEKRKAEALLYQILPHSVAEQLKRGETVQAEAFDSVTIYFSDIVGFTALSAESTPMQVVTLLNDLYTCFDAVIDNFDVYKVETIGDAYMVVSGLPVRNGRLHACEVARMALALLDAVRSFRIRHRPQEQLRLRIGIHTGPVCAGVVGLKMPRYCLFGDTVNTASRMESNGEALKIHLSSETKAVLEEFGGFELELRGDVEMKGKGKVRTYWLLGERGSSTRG
Efflux pump mplx: antifungal efflux pump inhibition, Nile Red retention; S. cerevisiae Candida pump triplex; inhibition, % at 10 µM; 0.44% of 330,000 active; AID 485275;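 active = plate passing quality check with inhibition over a set limit, or well fluorescence over plate mean plus 4 SD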;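 note: Nile Red retained in pooled yeast measured as flow cytometry median fluorescence; higher means more Nile Red kept so more efflux inhibition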
GC-B act: GC-B (human) receptor activation; P20594; HEK293-GC-B cells, CNP EC30, cGMP TR-FRET; 0% at EC30 CNP, 100% saturating CNP; activation, % at 10 µM; 0.11% of 370,000 active; AID 1920062;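 active = activation at 10 µM reaching about 35% in either raw or pattern-adjusted values, limit read from the data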
V-ATPase pHluor: regulators of yeast V-ATPase proton transport. AID 504577. S. cerevisiae, pHLuorin cytosolic pH fluorescence. 0.37% of 350,000 active. response, % at 10 µM; in the data active = response mostly above about 7.3%, no sharp cut-off; inactive = mostly below about 5.4%; note: actives read high
Numbers stand for hits; – = inactive; · = no result given; + = active, no number; ! = repeats disagree.

SMILES | Rce1 inh | NSD2 inh | GC-A act | Efflux pump mplx | GC-B act | V-ATPase pHluor
Cc1nn(-c2ccc(Cl)cc2)c(Cl)c1/C=C(\C#N)C(N)=O | – | – | 49 | – | – | –
COC(=O)c1sc2cnccc2c1N | + | – | – | – | – | –
COC(=O)c1ccncc1N | – | · | · | – | · | –
CC1CCCN(C(C(=O)Nc2ccc3c(c2)OCO3)c2ccccc2)C1 (stereo not given) | – | · | – | – | – | 14
NCCCn1c(C(=O)c2cc(Cl)c(N)c(Cl)c2)c2ccc(C(F)(F)F)cc2[n+]1[O-] | + | · | – | – | – | –
Cc1ccccc1S(=O)(=O)c1cc(C#N)c(=O)[nH]c1N | + | – | – | – | – | –
COc1ccc(/C=C\c2cc(OC)c(OC)cc2CC[N+](C)(C)C)cc1OC | + | – | – | – | – | –
CC1=C(SCc2ccccc2)C(=O)c2ccccc2C1=O | · | – | – | · | – | –
CC1=C/C(=C\c2ccc(Br)o2)C(=O)O1 | – | 98 | – | – | – | –
O=C(CCN1CCCCCC1)c1ccccc1 | · | – | 71 | – | – | –
CC(C)(C)CCN1C[C@@H]2C(CNC(=O)c3cc(Cl)cc(Cl)c3)[C@@H]2C1 (stereo not given in full) | · | – | – | · | – | ·
CC1(C)Cc2c(c(N3CCOCC3)nc3sc4c(NCCN5CCOCC5)nnnc4c23)CS1 | – | – | 44 | – | 42 | –
Cn1c(=O)[nH]c(=O)c2c1nc(NC1CCCC1)n2Cc1ccccc1 | – | – | 44 | – | – | –
O=[N+]([O-])c1ccc(/C=N/Nc2ncccc2[N+](=O)[O-])s1 | – | – | – | – | – | –
NC(=O)CCCn1c(C(=O)c2cc(Cl)c(N)c(Cl)c2)c2ccc(C(F)(F)F)cc2[n+]1[O-] | + | · | – | – | 84 | –
C[C@H]1[C@@H](NC(=O)c2ccc(C(C)(C)C)cc2)CC[C@@]23CCCN2C(=O)CCC[C@@H]13 | · | · | – | · | – | ·
Cc1ccc2oc(=O)c3cc(C(=O)NCCCN4CCN(C)CC4)sc3c2c1 | – | – | – | – | – | –
COC(=O)C1CN(CC(C)C)CCS(=O)(=O)N1Cc1ccc(Cl)cc1 (stereo not given) | · | · | – | · | – | ·
COc1ccc(CNC(=O)c2cccc(NC3=NC4CS(=O)(=O)CC4S3)c2)cc1 (stereo not given) | – | · | – | – | – | 19
CCOC(=O)c1cc(-c2csc(COc3ccc(Cl)cc3)n2)on1 | – | – | 58 | – | – | –
Brc1ccccc1Cn1c(-c2cscn2)nc2ccccc21 | – | – | – | – | 39 | –
O=C(N[C@@H]1C[C@@H]2O[C@@H](CO)CC[C@@H]2O[C@@H]1CCc1ccc(-c2ccccc2)cc1)c1cnccn1 | · | · | – | · | – | ·
CCc1ccc(C(=O)Cn2ncc(Cl)c(Cl)c2=O)cc1 | – | – | 60 | – | – | –
O=C(CSc1nnc(SCc2cccc3ccccc23)s1)c1ccc(F)cc1 | · | – | – | · | – | ·
COc1ccc(S[C@]2(C(=O)N(C)C)CC(=O)N(c3ccccc3)[C@@H]2c2ccc(OC)cc2)cc1 | · | · | – | · | – | ·
SMILES | Rce1 inh | NSD2 inh | GC-A act | Efflux pump mplx | GC-B act | V-ATPase pHluor
CCOC(=O)CC[C@@]1(C(=O)OCC)C[C@@H](CC(=O)NCCCN2CCCC2=O)C(=O)N2CCCC=C21 | · | · | – | · | – | ·
O=C(Cc1cccs1)N/N=C\c1ccc([N+](=O)[O-])s1 | – | – | – | – | – | –
CC1CCc2nc3ccccc3c(C(=O)OCC(=O)N3CCc4ccccc43)c2C1 (stereo not given) | – | – | – | – | – | 16
COC(=O)[C@]12C[C@H](CC(=O)N3CCSCC3)C(=O)N(Cc3cccc4ccccc34)C1=C[C@H](C1CCCC1)O[C@@H]2C | · | · | – | · | – | ·
O=C(CCn1cnnn1)N1CCCC(Nc2ccc(F)cc2)C1 (stereo not given) | – | – | – | – | – | –
c1ccc(Cn2ccc3ccc(-c4ccc5ccn(Cc6cccc(-c7cccs7)c6)c5c4)cc32)cc1 | · | · | – | · | – | ·
COc1ccc(NC(=O)c2cc(-c3cc(F)ccc3OC)n[nH]2)c(C)c1 | · | – | 55 | · | 71 | ·
Cc1ccc(O)c(CNc2cnc3ccccc3c2)c1 | + | – | – | – | – | –
CN1[C@@H](Cc2ccccc2)COc2cccc(F)c2S1(=O)=O | · | · | – | · | – | ·
Cc1ccc(S(=O)(=O)NCCCNS(C)(=O)=O)cc1 | – | – | – | – | – | –
CCOC(=O)c1cc(-c2csc(COc3ccccc3Cl)n2)on1 | – | – | 63 | – | – | –
CCOC(=O)C1CCCN(C(=O)CCn2nnnc2CN2CCOCC2)C1 (stereo not given) | + | – | – | – | – | –
Cc1ccc(Nc2c(-c3cccnc3)nc3ccc(Br)cn23)cc1 | – | – | 45 | – | 44 | –
Cc1cc(-c2cccs2)c(C#N)c(=S)[nH]1 | – | – | 40 | – | – | –
COc1ccc(C(=O)Nc2c(F)c(F)c(F)c(F)c2F)cc1OC | · | · | – | · | – | ·
CC(C)(C)NC(=O)[C@H](c1cccnc1)N(C(=O)c1ccco1)c1ccc(C(C)(C)C)cc1 | · | · | – | · | – | ·
N=C1C(c2nc3ccccc3s2)=C(O)CN1C1CCCCC1 | – | – | 54 | – | – | –
O=C1c2ccccc2C(=O)C1Cc1cccc2ccccc12 | – | – | – | – | – | 289
COc1ccc(-c2ccc3oc(-c4ccsc4)c(-c4ccc(Br)nc4)c3c2)cc1 | · | · | · | – | · | ·
CCCCNC(=O)C[C@H]1C[C@@]2(C(=O)OC)C(=C[C@H](C3CCCC3)O[C@@H]2C)N(Cc2ccco2)C1=O | · | · | – | · | – | ·
COc1ccc(Cl)cc1Nc1nc(C)nc2c1oc1ccccc12 | + | – | – | – | – | –
CCCOc1ccc(C(=O)NNC(=S)NC(=O)CC)cc1 | – | – | – | – | 64 | –
N#C/C(=C\c1cn(Cc2ccccc2)c2ccccc12)C(=O)NCc1ccco1 | – | – | – | – | – | ·
COc1cccc(C(=O)Nc2nnc(SCC(=O)NC3CCCC3)s2)c1 | + | – | – | – | – | –
O=C(O)[C@@H]1CCCN1C(=O)c1ccccc1N1C(=O)[C@@H]2Cc3c([nH]c4ccccc34)C(c3cccc(Cl)c3)N2C1=O (stereo not given in full) | – | · | – | – | – | –
O=C(c1ccc(Cn2cnnn2)cc1)N1CCCC(Nc2ccc(F)cc2)C1 (stereo not given) | + | – | – | – | – | –
COc1ccccc1-c1oc2ccccc2c1C#CCCO | · | · | – | – | – | –
